{"source": "PubChem BioAssay AID868", "about": "(SRMLSC, 2007)", "note": "Screen size: about 190,000 compounds; about 3,500 (1.8%) were called active.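 Rule for the calls: active = inhibition above a set limit, 3 SD over mean compound inhibition (cut at about 8.4% in these data); inactive = the rest.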 The sample as a whole holds a higher share of actives than the screen did."}
{"assay": "RAM signaling blockers in budding yeast – dse1pr::URA3 reporter, 5-FOA selection, primary screen (AID 868);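 note: 0% = DMSO-only wells with no growth and 100% = 10 µM 1-NA-PP1 full growth; inhibition rescues growth on 5-FOA so higher OD means more RAM inhibition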", "settings": "S. cerevisiae dse1pr::URA3 reporter, 5-FOA growth OD615, 2 d; at 50 µM; hits give high values; analog-sensitive cbk1-as2 kinase mutant strain"}
{"compound": "CCc1ccc(-n2c(=S)sc3c(=O)n(-c4ccccc4OC)c(=S)[nH]c32)cc1", "inhibition": "5.97% (inactive)"}
{"compound": "CCc1ccccc1NC(=O)Cc1cn(C)c2ccccc12", "inhibition": "1.88% (inactive)"}
{"compound": "CCC(CC)C(=O)Nc1ccc(S(=O)(=O)Nc2nccs2)cc1", "inhibition": "1.58% (inactive)"}
{"compound": "O=C(c1cc2c(s1)CCC2)N1CCN(c2ccccc2)CC1", "inhibition": "4.37% (inactive)"}
{"compound": "COc1cc(C(=O)Nc2cc(C(F)(F)F)ccc2N2CCOCC2)ccc1O", "inhibition": "0.55% (inactive)"}
{"compound": "NS(=O)(=O)c1cccc(NC(=O)CSc2nc3ccccc3n2-c2ccccc2)c1", "inhibition": "6.21% (inactive)"}
{"compound": "CCCC(NS(=O)(=O)c1ccc(OC)cc1)C(=O)O", "note": "(centres undefined)", "inhibition": "0% (inactive)"}
{"compound": "Cc1cccc(CC(=O)Nc2c3c(nn2-c2cccc(Cl)c2)CS(=O)C3)c1", "note": "(centres undefined)", "inhibition": "9.78% (active)"}
{"compound": "COC(=O)c1ccccc1Sc1c(/C=N/OCc2ccc(Cl)cc2)c(C(F)(F)F)nn1C", "inhibition": "8.63% (active)"}
{"compound": "Cc1cccc(N2C(=O)CC(SC(N)=Nc3ccccc3)C2=O)c1", "note": "(centres undefined)", "inhibition": "5.62% (inactive)"}
{"compound": "CCOC(=O)c1c(NC(=O)c2ccc(Br)o2)sc2c1CCCC2", "inhibition": "3.28% (inactive)"}
{"compound": "S=c1[nH]nc(/C=C/c2ccccc2)o1", "inhibition": "-1.49% (inactive)"}
{"compound": "Cc1ccc(C(=O)NCCNC(=O)c2ccccc2)cc1", "inhibition": "0.24% (inactive)"}
{"compound": "Cc1cccc(C(=O)c2cccc(C)c2)c1", "inhibition": "1.11% (inactive)"}
{"compound": "Cc1ccc(SCC(=O)c2cc(C)c(OC(=S)N(C)C)c(C)c2)cc1", "inhibition": "9.5% (active)"}
{"compound": "Fc1cccc2ncnc(OCc3ccccc3)c12", "inhibition": "3.63% (inactive)"}
{"compound": "CN(C)CCCNC(=S)NCc1ccc(Cl)cc1", "inhibition": "0.25% (inactive)"}
{"compound": "COc1ccccc1CNC(=O)CNC(=O)c1cn(-c2ccccc2OC)c(=O)c2ccccc12", "inhibition": "1.48% (inactive)"}
{"compound": "N#CC(=C1SC=CS1)c1nc(-c2ccccc2)cs1", "inhibition": "3.35% (inactive)"}
{"compound": "COc1ccc(CCNc2cc(C)nc3c(-c4ccc(Cl)cc4)c(C)nn23)cc1OC", "inhibition": "-0.42% (inactive)"}
{"compound": "COc1ccc(CC(=O)NC(C)CCc2ccccc2)cc1", "note": "(centres undefined)", "inhibition": "0.14% (inactive)"}
{"compound": "CN(C)c1nnnn1-c1ccc(Cl)cc1", "inhibition": "-0.37% (inactive)"}
{"compound": "COc1ccc(C2CC(c3cccs3)=NN2c2nc(C)c(C(C)=O)s2)cc1OC", "note": "(centres undefined)", "inhibition": "9.6% (active)"}
{"compound": "Cc1nn(-c2ccccn2)c2c1C(c1ccncc1)C1=C(CC(C)(C)CC1=O)N2", "note": "(centres undefined)", "inhibition": "-0.66% (inactive)"}
{"compound": "O=C(Nc1ccccc1C(=O)N1CCCCCC1)c1ccccc1Cl", "inhibition": "-0.13% (inactive)"}
{"compound": "Cc1ccn(CC(=O)N2N=C(C(F)F)CC2(O)C(F)F)n1", "note": "(centres undefined)", "inhibition": "0.78% (inactive)"}
{"compound": "C=CCO/N=C(\\C)c1c(O)c(C)c(-c2ccccc2)n(-c2ccccc2)c1=O", "inhibition": "14.2% (active)"}
{"compound": "CCc1c(C)nc2c(OC)cccc2c1Cl", "inhibition": "0.88% (inactive)"}
{"compound": "COc1ccccc1NC(=O)CSc1nc2sc(C)c(C)c2c(=O)n1Cc1ccco1", "inhibition": "4.61% (inactive)"}
{"compound": "CCC1CCCCN1C(=O)CSc1nc(C)cc(C)n1", "note": "(centres undefined)", "inhibition": "-1.36% (inactive)"}
{"compound": "CC(=O)NC(Cc1ccc(F)c(F)c1)C(=O)NC1CCN(C(=O)c2ccc(C)cc2)CC1", "note": "(centres undefined)", "inhibition": "0.5% (inactive)"}
{"compound": "O=C(COc1cccc2ccccc12)Nc1cc(S(=O)(=O)N2CCOCC2)ccc1N1CCOCC1", "inhibition": "3.39% (inactive)"}
{"compound": "O=c1oc2ccccc2cc1-c1csc(Nc2ccc(O)cc2)n1", "inhibition": "11.1% (active)"}
{"compound": "CSc1c(SCc2ccccc2)cnn(Cc2ccccc2)c1=O", "inhibition": "1.14% (inactive)"}
{"compound": "CCOC(=O)C(NC(C)=O)C(=O)Nc1ccc(OC)cc1", "note": "(centres undefined)", "inhibition": "1.23% (inactive)"}
{"compound": "Cc1ccc(C2CC(c3cccc(NS(C)(=O)=O)c3)=NN2S(C)(=O)=O)cc1", "note": "(centres undefined)", "inhibition": "0.38% (inactive)"}
{"compound": "COc1ccc(NS(=O)(=O)c2ccc(NC(=S)NC(=O)CC(C)C)cc2)cc1", "inhibition": "9.99% (active)"}
{"compound": "COc1cc(NC(=S)N2CCCC(C)C2)cc(OC)c1OC", "note": "(centres undefined)", "inhibition": "2.19% (inactive)"}
{"compound": "COc1ccc(CCN2C(=O)c3[nH]nc(-c4ccccc4O)c3C2c2ccc(C)cc2)cc1OC", "note": "(centres undefined)", "inhibition": "1.8% (inactive)"}
{"compound": "CCCCOC(=O)Nc1sc2nc(C)cc(C)c2c1-n1cccc1", "inhibition": "9.53% (active)"}
{"compound": "Cc1cc2c(c(=O)n1Cc1ccco1)C(c1ccccc1)C(C#N)=C(N)O2", "note": "(centres undefined)", "inhibition": "2.82% (inactive)"}
{"compound": "O=c1[nH]n2c(-c3ccccc3)nc(O)c2c2ccccc12", "inhibition": "2.15% (inactive)"}
{"compound": "O=C(NCc1ccccc1)C1=C[C@H](C2CC2)C[C@H](OCc2ccc(CO)cc2)O1", "inhibition": "-0.5% (inactive)"}
{"compound": "COC(=O)[C@@H](NC(=O)Nc1cc(Cl)ccc1C)C(C)C", "inhibition": "1.68% (inactive)"}
